Assay results published in PubChem BioAssay (NCATS).

experiment: qHTS profiling of the MIPE4 collection as inhibitors of Plasmodium falciparum (3D7) proliferation (AID 743344);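 note: scaled between DMSO vehicle wells and 0.29 µM artemisinin as full inhibition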; conditions: P. falciparum 3D7 in erythrocytes, SYBR Green DNA fluorescence, 72 h; at 9.64 µM (top of the series)
Text: Plasmodium falciparum is a virulent malarial parasite that kills 1-2 million people worldwide each year. Transmitted by mosquitoes, the sporozoite form of the parasite enters the blood stream to infect hepatocytes, where they become merozoites that infect red blood cells (erythrocytes). Within erythrocytes, merozoites begin a […] cycle of growth and division, after which the parasite is released to infect new red blood cells. Gametocytes, which form within erythrocytes as well, circulate in the bloodstream and are ingested by the mosquito, thereby completing the life cycle. To profile malarial isolates for differential chemical responses and to identify inhibitors of malarial growth, an assay that measures P. falciparum growth and replication within erythrocytes was employed. This assay uses a DNA binding fluorescent dye (SYBR Green) to detect parasite DNA following cell lysis. Because mature erythrocytes lack DNA, only Plasmodium-derived DNA is detected.
The SYBR Green viability assay was adapted from a method described previously (Plouffe et al., 2008). For screening 3 ul culture medium was dispensed into 1536 well black clear bottom plates (Aurora Biotechnologies) using a Multidrop Combi (Thermo Fisher Scientific Inc.), 23 nL compounds in DMSO were added by a pin tool (Kalypsys), and 5 ul of erythrocytes infected with P. falciparum (0.3% parasitemia, 2.5% hematocrit final concentration) were added. The plates were incubated at 37 C in a humidified incubator in 5% CO2 for 72 h, and 2 ul lysis buffer (20 mM Tris HCl, 10 mM EDTA, 0.16% saponin, 1.6% triton X, 10X SYBR Green I supplied as 10,000X […] by Invitrogen) was added to each well. The plates were mixed for 25 sec with gentle shaking and incubated overnight at room temperature in the dark. The following morning, fluorescence intensity at 485(14) nm excitation and 535(25) nm emission wavelengths was measured on an EnVision (Perkin Elmer) plate reader. Plate reads were normalized relative to the control inhibitor (0.29 uM artemisinin) and vehicle (DMSO) wells present on each plate and then corrected by an algorithm using vehicle-only control plates at the beginning and end of the compound plate stack.

Structure (SMILES)	parasite growth, % of DMSO control
CCCCN(CCCC)CCC(O)c1cc2c(Cl)cc(Cl)cc2c2cc(C(F)(F)F)ccc12 (stereo not given)	7.84%

same assay, conditions: P. falciparum 3D7 in erythrocytes, SYBR Green DNA fluorescence, 72 h; at 28.5 µM

Structure (SMILES)	parasite growth, % of DMSO control
CCCCN(CCCC)CCC(O)c1cc2c(Cl)cc(Cl)cc2c2cc(C(F)(F)F)ccc12 (stereo not given)	7.96%

same assay, conditions: P. falciparum 3D7 in erythrocytes, SYBR Green DNA fluorescence, 72 h; at 28.5 µM unless noted

Structure (SMILES)	parasite growth, % of DMSO control
CC1=C(C)C(=O)C(C(CCCCCC(=O)O)c2ccccc2)=C(C)C1=O (stereo not given)	50.6%
CC(=O)N1CCN(c2ccc(OC[C@H]3CO[C@](Cn4ccnc4)(c4ccc(Cl)cc4Cl)O3)cc2)CC1	10.3%
c1ccc2[nH]c(-c3cscn3)nc2c1	11.2%
N=C(N=C(N)N)N1CCOCC1	106%
COC(=O)N[C@H](C(=O)N[C@@H](Cc1ccccc1)[C@@H](O)CN(Cc1ccc(-c2ccccn2)cc1)NC(=O)[C@@H](NC(=O)OC)C(C)(C)C)C(C)(C)C	7.5%
CN(C)CCCC1(c2ccc(F)cc2)OCc2cc(C#N)ccc21 (stereo not given)	95.4%
Nc1nc(N)c(N=O)c(OCC2CCCCC2)n1	28%
CC[C@]1(O)C[C@H]2CN(CCc3c([nH]c4ccccc34)[C@@](C(=O)OC)(c3cc4c(cc3OC)N(C=O)[C@H]3[C@@](O)(C(=O)OC)[C@H](OC(C)=O)[C@]5(CC)C=CCN6CC[C@]43[C@@H]65)C2)C1	19.3%
O=C(CS(=O)Cc1ccco1)NCC=CCOc1cc(CN2CCCCC2)ccn1 (stereo not given)	78%
NC(=NCc1ccccc1)NC(=O)c1nc(Cl)c(N)nc1N	103%
COc1ccccc1N1CCN(CCN(C(=O)C2CCCCC2)c2ccccn2)CC1	57.8%
COc1cc2nc(N3CCN(C(=O)C4CCCO4)CC3)nc(N)c2cc1OC (stereo not given)	30.8%
Cc1nc(-c2ccc(OCC(C)C)c(C#N)c2)sc1C(=O)O	64.2%
Cc1ccc(C)c(OCCCC(C)(C)C(=O)O)c1	5.29%
Clc1ccc(C(Cn2ccnc2)OCc2c(Cl)cccc2Cl)c(Cl)c1 (stereo not given)	4.82%
CCCCCCCCCCCCCCCCCCCCCCO	94.9%
Clc1ccc(C(Cn2ccnc2)OCc2ccsc2Cl)c(Cl)c1 (stereo not given)	4.99%
CC(S)C(=O)NCC(=O)O (stereo not given)	95.6%
CCCCC(CC)COC(=O)C(C#N)=C(c1ccccc1)c1ccccc1 (stereo not given)	9.47%

Structure (SMILES)	parasite growth, % of DMSO control
CC(=O)O[C@H]1C(=O)[C@@]2(C)C([C@H](OC(=O)c3ccccc3)[C@]3(O)C[C@H](OC(=O)[C@H](O)[C@@H](NC(=O)c4ccccc4)c4ccccc4)C(C)=C1C3(C)C)[C@]1(OC(C)=O)CO[C@@H]1C[C@@H]2O (stereo not given in full)	5.85%
CNC[C@H](O)c1ccc(O)c(O)c1	61.3% [at 57.5 µM]
CN(C)CCc1c[nH]c2ccc(Cn3cncn3)cc12	89.2%
Nc1ccn([C@@H]2O[C@H](CO)[C@@H](O)C2O)c(=O)n1 (stereo not given in full)	89.3%
CCOC(=O)C1=C(O)C(=O)N(Cc2ccccc2)C1	74.5%
Cc1cc(=O)c2c(O)c3c(O)cc(=O)c4c3c3c(cc(O)c1c23)C(C)(C)C=4O	6.69%
C[C@H](Cc1ccc(O)c(O)c1)[C@@H](C)Cc1ccc(O)c(O)c1	15.1%
CS(=O)(=O)OCCCCOS(C)(=O)=O	89.8%
Cc1cc(Cl)ccc1OCCCC(=O)NO	34.3%
CC(C)C[C@H](NC(=O)[C@H](Cc1ccccc1)NC(=O)c1cnccn1)B(O)O	4.91%
Cc1cc(C2CCCCC2)n(O)c(=O)c1	6.27%
O=C(NCCO[N+](=O)[O-])c1cccnc1	102%
COc1c(O)cc2c(c1O)[C@@H]1O[C@H](CO)[C@@H](O)[C@H](O)[C@H]1OC2=O	92.9%
c1cnc2cc3c(cc2n1)C1CNCC3C1	94.7%
CC(=O)NC[C@H]1CN(c2ccc(N3CCOCC3)c(F)c2)C(=O)O1	65.6%
Nc1ccc(S(N)(=O)=O)cc1	105%
Cc1ccc(NC(=O)c2ccc(CN3CCN(C)CC3)cc2)cc1Nc1nccc(-c2cccnc2)n1	6.13%
O=c1oc2cc(O)ccc2s1	85.1%
Cc1ccc(C(=O)c2cc(O)c(O)c([N+](=O)[O-])c2)cc1	82.6%
